Assay results from PubChem BioAssay (NCI).
Compounds without any hit were thinned out: in the full panel of roughly 79,000, 15% have a hit. Rule as the data show it: active = growth inhibition above about 70%; inactive = the rest.

Experiments:
[1] = NCI Yeast Anticancer Drug Screen. Data for the rad50 strain (AID 155);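 also: 0% = growth of vehicle-only cultures of the same strain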; details: S. cerevisiae rad50 strain growth inhibition; at 50.0 µM; stronger effect = higher value
Method in brief: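 Vehicle-treated cultures provide the reference for the growth inhibition reported for compound-exposed, repair-deficient yeast.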

[2] = NCI Yeast Anticancer Drug Screen. Data for the mec2-1 strain (AID 157); details: S. cerevisiae mec2-1 strain, at 50.0 µM, stronger effect = higher value
Method in brief: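 Growth inhibition is read against vehicle-treated controls after compound exposure of the mec2-1 yeast strain, which is defective in DNA damage repair or cell cycle control.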

[3] = NCI Yeast Anticancer Drug Screen. Data for the sgs1 mgt1 strain (AID 161);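 also: 0% = growth of cultures given vehicle only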; details: S. cerevisiae sgs1 mgt1 strain, at 50.0 µM, stronger effect = higher value
Method in brief: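 This yeast growth screen uses a strain with defined DNA-repair lesions; compound-treated growth is compared with vehicle-treated growth.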

[4] = NCI Yeast Anticancer Drug Screen. Data for the cln2 rad14 strain (AID 165);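 also: 0% = growth equal to vehicle treated cultures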; details: S. cerevisiae cln2 rad14 strain, at 50.0 µM, stronger effect = higher value
Method in brief: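 Growth inhibition, relative to vehicle-treated controls, is the read-out. The test organism is a yeast strain with defined genetic alterations, cln2 rad14.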

[5] = NCI Yeast Anticancer Drug Screen. Data for the bub3 strain (AID 167); details: S. cerevisiae bub3 mutant strain, at 50.0 µM, stronger effect = higher value
Method in brief: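 Mutant yeast screening strain plus compound; vehicle-treated cultures serve as the 0% inhibition reference.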

[6] = NCI Yeast Anticancer Drug Screen. Data for the mlh1 rad18 strain (AID 175); details: S. cerevisiae mlh1 rad18 strain growth inhibition; at 50.0 µM; stronger effect = higher value
Method in brief: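 Cells of a genetically altered yeast strain, deficient in DNA damage repair, were treated with compound. Their growth was then compared with that of vehicle-treated cultures to give inhibition.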

Measured: growth inhibition

CC12CCC(=O)[C@@]1(C)CCCC2=O (some centres not stated)
inactive: [1] -13% | [2] 5% | [3] -23.1% | [4] 6.8% | [5] -6.9% | [6] 5.05%

COc1ccc(OC)c(NC(=O)Nc2cccc(C(C)=O)c2)c1
inactive: [1] -12.2% | [2] 33.9% | [3] 33% | [4] -55.4% | [5] 35.2% | [6] 22.6%

COc1ccc(-n2c(C)nc3c(cnn3C3OC(CO)C(O)C3O)c2=O)cc1 (configuration not stated)
inactive: [1] 16.2% | [2] -5.6% | [3] -15.1% | [4] -4.15% | [5] -1.9% | [6] 11.2%

CC(=O)C(C)O (configuration not stated)
inactive: [1] -27.8% | [2] -18.8% | [3] -15.2% | [4] -0.95% | [5] -21.4% | [6] -21.1%

CCOC(=O)c1c(OC)c(-c2ccccc2)c(=O)n2c3ccccc3n(C)c12
inactive: [1] 18.2% | [2] 9.05% | [3] -0.2% | [4] -4.1% | [5] -1.1% | [6] 9.9%

O=S1(=O)CC(N2CCOCC2)C2=C(O1)c1sc(-c3ccccc3)nc1CC2 (configuration not stated)
inactive: [1] -16.8% | [2] -7.45% | [3] 14.8% | [4] 14.3% | [5] -4.55% | [6] -3.95%

CN1CCN(CCCN2CC(=O)N3Cc4ccccc4CN3C(=O)C2)CC1
inactive: [1] -26.6% | [2] -1.35% | [3] -9.45% | [4] 1% | [5] 5.15% | [6] -3%

CC(=O)C(OCCCl)OCCCl
inactive: [1] 2.9% | [2] -7.65% | [3] 1.6% | [4] -1.5% | [5] 0.3% | [6] -2.95%

CC(O)CCC(C)(C)[N+](=O)[O-] (configuration not stated)
inactive: [1] 3.15% | [2] -6.85% | [3] 0.1% | [4] 10.8% | [5] 0.25% | [6] -0.9%

CN(c1ccc(C(=O)c2ccc(N(C)S(C)(=O)=O)cc2)cc1)S(C)(=O)=O
inactive: [1] -22.6% | [2] -27.9% | [3] -8.05% | [4] -2.35% | [5] 4.5% | [6] -6.6%

CC(=O)N(C(=O)CC(=O)N1N=C(c2ccccc2)C(N=Nc2ccccc2[N+](=O)[O-])C1=O)c1ccc(Cl)cc1 (configuration not stated)
inactive: [1] -4.3% | [2] -21.8% | [3] -0.2% | [4] -37% | [5] -27.2% | [6] -19%

CCOC(=O)c1cnc(=S)[nH]c1N
inactive: [1] 40.5% | [2] -8.35% | [3] -19.2% | [4] 7.9% | [5] -3.15% | [6] -43.5%

O=C(O)c1ccc([N+](=O)[O-])cc1OCc1ccccc1
inactive: [1] 13.4% | [2] -5.1% | [3] 12.9% | [4] -39% | [5] -3.4% | [6] 3.95%

CCc1cc2c(oc3cc(C)ccc32)c(=O)n1C
inactive: [1] -12.4% | [2] -7.7% | [3] -13.8% | [4] 13.5% | [5] -14.2% | [6] -8.75%

COC(=O)C1C(C)(C(=O)OC)N=NC1(c1ccccc1)c1ccccc1 (configuration not stated)
inactive: [1] 7.85% | [2] -1.05% | [3] -7.55% | [4] 16% | [5] 19.8% | [6] -3.4%

COC(=O)C1=C(C(=O)OC)C23CC4CCC2(C(=O)C1O3)C4(C)C (configuration not stated)
inactive: [1] 36.4% | [2] 18% | [3] 23% | [4] 8.65% | [5] 21.5% | [6] -5.15%

CCOC(=O)C(C)=P(c1ccccc1)(c1ccccc1)c1ccccc1
inactive: [1] -1.6% | [2] -5.8% | [3] -1% | [4] -39.2% | [5] -0.7% | [6] -11.3%

Nc1ccccc1N
inactive: [1] -7.9% | [2] -13.3% | [3] 14.4% | [4] -4.5% | [5] -29.9% | [6] -0.35%

O=C(Nc1cccnc1)c1ccc([N+](=O)[O-])s1
inactive: [1] 11.1% | [2] 0.6% | [3] 29.3% | [4] 9.25% | [5] 11.1% | [6] 16.1%

COC(=O)C1CCC[P+]1(C)C (configuration not stated)
inactive: [1] 47.1% | [2] 41.7% | [3] 45.8% | [4] 13.8% | [5] 56.5% | [6] 38.5%

CC(O)CN1CCCC1 (configuration not stated)
inactive: [1] 5.75% | [2] -21.9% | [3] -4% | [4] 6.2% | [5] 0.6% | [6] 9.35%

COC(=O)C1=C(C)N(NC(=O)Nc2ccccc2)C2(N)N(NC(=O)Nc3ccccc3)C(C)=C(C(=O)OC)C12C(=O)OC (configuration not stated)
inactive: [1] -8.9% | [2] 5.1% | [3] 3.55% | [4] 2.2% | [5] 15.2% | [6] -2.8%

O=S(=O)(O)c1ccc[n+]([O-])c1
inactive: [1] 5.7% | [2] 15.4% | [3] -0.05% | [4] 39.5% | [5] 9.1% | [6] -8.2%

NC(=O)C1CCCCC1C(N)=O (configuration not stated)
inactive: [1] -15% | [2] -20.1% | [3] -25.6% | [4] -29.5% | [5] -27.8% | [6] -15.3%

CCOC(=O)C1C(C)=CC(=O)CC1C (configuration not stated)
inactive: [1] 19.8% | [2] 1.65% | [3] 21.9% | [4] -4.8% | [5] 4.5% | [6] 4.45%

CC(=O)OCCC1CC2c3[nH]c4ccccc4c3CCN2C1=O (configuration not stated)
inactive: [1] -3.85% | [2] -7% | [3] 15.9% | [4] 0.85% | [5] 10.7% | [6] -22.1%

c1ccc(-c2cccc(-c3ccccc3)n2)cc1
inactive: [1] 20.5% | [2] 33.9% | [3] -1.4% | [4] -10.8% | [5] -24.3% | [6] 28.7%

CCCc1cc(-c2ccc(-c3cc(CCC)c(C=O)[nH]3)s2)[nH]c1C=O
inactive: [1] -19% | [2] -19.6% | [3] -31% | [4] -4.9% | [5] -20.1% | [6] -46.9%

NS(=O)(=O)c1cc2c(cc1Cl)NC(C(=O)NNC(=O)c1ccncc1)=NS2(=O)=O
inactive: [1] -1.6% | [2] -16.5% | [3] -4.8% | [4] 1.3% | [5] -11.9% | [6] -20.4%

COc1nnc(-c2ccccc2)c(-c2ccccc2)n1
inactive: [1] 13.2% | [2] 20.3% | [3] -2.25% | [4] -9.6% | [5] 25.5% | [6] 6.5%

O=C(O)c1ccc(F)c([N+](=O)[O-])c1
inactive: [1] 7.15% | [2] -16.6% | [3] 17.4% | [4] -22.6% | [5] -11.6% | [6] 12.4%

COC1OC(CI)C(OC(=O)c2ccccc2)C(OC(=O)c2ccccc2)C1OC(=O)c1ccccc1 (configuration not stated)
inactive: [1] 10.8% | [2] 21.4% | [3] 10.2% | [4] 15.2% | [5] 36.1% | [6] 33.5%

CCCCc1ccc2[n+](c1)C(C(=O)OCC)=PC2 (configuration not stated)
inactive: [1] -18.1% | [2] -36.8% | [3] -21.4% | [4] -18.9% | [5] -19.9% | [6] -11.9%

Cc1cc(O)c(Br)cc1C
inactive: [1] 5.35% | [2] -33% | [3] 9.15% | [4] -5.45% | [5] 0.2% | [6] -9.45%

COc1ccccc1Nc1nc(NNC(=O)Cc2ccccc2)nc(NNC(=O)c2ccncc2)n1
inactive: [1] 27.4% | [2] 36.2% | [3] 25.3% | [4] 17.6% | [5] 22.7% | [6] 25.6%

CCCc1nc(CCC)nc(CCC)n1
inactive: [1] -13.8% | [2] -5.35% | [3] -10.2% | [4] -6.5% | [5] 5.55% | [6] -14.7%

Nc1ccc(C(=O)O)c(O)c1.Nc1ccc(C(=O)O)c(O)c1.[Cu]
inactive: [1] -13.4% | [2] 2.4% | [3] -20.3% | [4] 3.6% | [5] -1.95% | [6] -5.05%
